For experiment [1], the system named is Aerobactin synthetase IucA (Klebsiella pneumoniae). Briefly: inhibition of K. pneumoniae IucA enzyme – biochemical, Tocris library, absorbance (AID 1345561).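 Further: 100% = enzyme without compound and 0% = no enzyme.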 The conditions noted are these: purified IucA enzyme assay, absorbance (OD) read-out; stronger effect = lower value;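 tested at 8 µM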.
Experiment [2] can be described thus: signal quenchers or enhancers, Cy5 substrate/SSB – biochemical, NIH Clinical Collection, E. coli SSB, artefact control for HCV NS3 helicase inhibitor project (AID 743268). Conditions: Cy5-oligo bound E. coli SSB, fluorescence interference.
Experiment [3] deals with Hepatitis C virus NS3 helicase. Briefly: blockers of NS3h binding to DNA – biochemical, fluorescence polarization, NIH Clinical Collection, primary screen (AID 743270). Conditions: NS3 helicase binding to Cy5-dT15 DNA, stronger effect = higher value, concentration not given here. On the technique in general: Polarisation of emitted light reports the rotation of a fluorescent probe.
The target of experiment [4] is Single-stranded DNA-binding protein (Escherichia coli (strain K12)) (UniProt P0AGE0). Briefly: SSB-ssDNA binding inhibitors – biochemical, fluorescence polarization, NIH Clinical Collection, counter-screen for HCV NS3 helicase inhibitor project (AID 743271; in the data active means inhibition above about 28%). The conditions noted are these: E. coli SSB-DNA binding, stronger effect = higher value, concentration not given here.
Experiment [5] can be described thus: compounds distorting NS3 helicase fluorescence signal – biochemical, NIH Clinical Collection, artefact control for HCV NS3 helicase inhibitor project (AID 743272).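 Further: HCV NS3 helicase with a Cy5 labelled single stranded DNA probe.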 The conditions noted are these: fluorescence interference counterscreen, HCV NS3 helicase assay; stronger effect = lower value. (The purpose of a counterscreen is to sort out artefacts and off-target activity.)

Experiment [6] can be described thus: viability loss in pontine glioma line – cell-based, SU-DIPG-XIII, MIPE4.0, CellTiter-Glo, qHTS, dose response (AID 1347061; cut-off not given, nearly all actives have AC50 up to about 37 µM;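 further: cells exposed to compound for 48 hours before readout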). The conditions noted are these: CellTiter-Glo ATP luminescence. On the technique in general: ATP-based viability assays read luminescence as a measure of living cells.
Experiment [7] in a line: viability loss in pontine glioma line – cell-based, JHH-DIPG-1, MIPE4.0, CellTiter-Glo, qHTS, dose response (AID 1347062; cut-off not given, nearly all actives have AC50 up to about 27 µM). Conditions: JHH-DIPG-1 viability, CellTiter-Glo ATP luminescence.
Experiment [8] is described as follows: viability loss in pontine glioma line – cell-based, SU-DIPG-IV, MIPE4.0, CellTiter-Glo, qHTS, dose response (AID 1347063; cut-off not given, nearly all actives have AC50 up to about 30 µM;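 further: compound exposure lasted 48 hours before the viability readout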). The conditions noted are these: CellTiter-Glo ATP luminescence.
The nature of experiment [9]: growth inhibition of DIPG cells – cell-based, MIPE4.0 library, CellTiter-Glo luminescence, qHTS (AID 1347066; cut-off not given, nearly all actives have AC50 up to about 30 µM;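 further: cells exposed to compound for 48 hours before readout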). The conditions noted are these: SU-DIPG-VI viability, CellTiter-Glo ATP luminescence.
The test system of the next experiment is F380Y/beta4. As to the kind of experiment: BK channel mutant inhibitors and activators – cell-based, U2OS BacMam, thallium flux, beta subunits, selectivity assay, profiling panel (AID 1259406;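 active means thallium flux through the channel raised or lowered by more than 3 SD from vehicle-only wells, actives on both sides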;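 further: initial slope of Thallos dye fluorescence rise after thallium is added; log ratio against the mean of 0.3% DMSO vehicle wells on the same plate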). Conditions: U2OS BacMam BK variants, at 30 µM.
The target in experiment [10] is Calcium-activated potassium channel subunit alpha-1 (Homo sapiens) + Leucine-rich repeat-containing protein 26 (Homo sapiens) (UniProt Q12791+Q2I0M4). The description is as above. Conditions: U2OS BacMam BK variants, F380Y/Slo1WT/gamma1, at 30 µM.
Calcium-activated potassium channel subunit alpha-1 (Homo sapiens) + Leucine-rich repeat-containing protein 26 (Homo sapiens), sequence (Q2I0M4 whole entry, looked up, one chain of several): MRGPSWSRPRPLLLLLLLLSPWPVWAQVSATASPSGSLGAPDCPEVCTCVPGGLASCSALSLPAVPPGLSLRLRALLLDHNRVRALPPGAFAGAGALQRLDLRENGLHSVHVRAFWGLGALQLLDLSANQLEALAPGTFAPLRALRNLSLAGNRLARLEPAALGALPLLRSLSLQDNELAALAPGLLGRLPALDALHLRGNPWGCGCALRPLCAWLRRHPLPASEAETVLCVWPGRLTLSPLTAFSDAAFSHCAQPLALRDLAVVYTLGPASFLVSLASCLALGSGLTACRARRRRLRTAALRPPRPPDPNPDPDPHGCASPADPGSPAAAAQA
In a further experiment the test system is R275C/beta4. Described as above. Conditions: U2OS BacMam BK variants, at 30 µM.
The nature of experiment [11]: viability loss in pontine glioma line – cell-based, SU-DIPG-XVII, MIPE5.0, CellTiter-Glo, qHTS, dose response (AID 1347060; cut-off not given, nearly all actives have AC50 up to about 26 µM). The conditions noted are these: CellTiter-Glo ATP luminescence.
A short description of experiment [12]: JHH-DIPG-1 glioma cell viability, MIPE5.0 library, CellTiter-Glo luminescence, qHTS (AID 1347067; cut-off not given, nearly all actives have AC50 up to about 26 µM;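 further: cells exposed to compound for 48 hours before readout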). The conditions noted are these: JHH-DIPG-1 glioma viability, CellTiter-Glo ATP luminescence.
Experiment [13] can be described thus: growth inhibition of DIPG cells – cell-based, MIPE5.0 library, qHTS (AID 1347068; cut-off not given, nearly all actives have IC50 up to about 30 µM). The conditions noted are these: SU-DIPG-XXV viability.
Experiment [14] relates to Neuropilin-2 / VEGF-C interaction (human). Briefly: small molecules blocking Neuropilin-2/VEGF-C interaction – biochemical, microplate binding format, z-score (AID 743281). Conditions: microplate NRP2/VEGF-C binding assay; stronger effect = lower value.
Experiment [15] is described as follows: growth inhibition, single agent or in combination, cell-based, chromothripsis tumors, cisplatin or BGB combos (AID 1671449; in the data active means inhibition above about 80%;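 further: cells exposed for 96 hours; 0% = vehicle DMSO and 100% = killing by high DMSO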). The conditions noted are these: LFS_MB_P medulloblastoma cells.
Experiment [16] is described as follows: growth inhibition, single agent and combos, cell-based, chromothripsis tumors, cisplatin or BGB combos (AID 1671450; in the data active means inhibition above about 80%;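 further: cells exposed to compound for four days; 0% = vehicle DMSO and 100% = cell killing by high DMSO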). The conditions noted are these: HDN33 neuroblastoma cells, stronger effect = higher value.
Experiment [17] is described as follows: growth inhibition, single agents and combos, ICB984, cell-based, cisplatin or BGB combos, synergistic combos for chromothripsis tumors (AID 1671451).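 Further: cells exposed for 96 hours before readout; 0% = vehicle DMSO and 100% = killing by high DMSO.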 Conditions: ICB984 medulloblastoma cells, drug combinations, stronger effect = higher value.
Experiment [18] in a line: growth inhibition, single agents and combos, HTB85, cell-based, BGB or cisplatin IC20 combos, synergistic combos for chromothripsis tumors (AID 1671453; in the data active means inhibition above about 80%;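 further: cells exposed for 96 hours before readout; 0% = vehicle DMSO and 100% = high DMSO killing control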). Conditions: HTB85 osteosarcoma cells, drug combinations, stronger effect = higher value.

“And” between values parts separate entries of the source, which are not always exact repeats. Identical values can stand only once. Inconclusive results are not listed. The source made the active and inactive calls. Unless noted, how the calls were made is not given here.

One may read the remaining activity as the signal under treatment as a percentage of the control signal. With `CC[C@@H](CO)NC(=O)[C@@H]1C=C2c3cccc4c3c(cn4C)C[C@H]2N(C)C1`, the remaining activity in [1] was 121% (inactive).
Usually inhibition stands for the drop in the measured response relative to a control, in per cent. As for `CN1CCN(C(=O)O[C@H]2c3nccnc3C(=O)N2c2ccc(Cl)cn2)CC1`, the fluorescence ratio in experiment [2] was 1 (inactive); in experiment [5], 1.03 (inactive). The inhibition in experiment [3] was -4.09% (inactive); in experiment [4], -4.29% (inactive). Besides, the compound was called inactive in [6], in experiment [7], in experiment [8] and in experiment [9]. Also, the log fold change Tl+ flux in the experiment with F380Y/beta4 is -0.00667 (inactive); in experiment [10], -0.0271 (inactive); in the experiment on R275C/beta4, 0.00608 (inactive).
Regarding `COc1ccc(C(=O)N2CCCC2=O)cc1`, the remaining activity in [1] was 97.7% (inactive). The result in [11], in experiment [6], in experiment [7], in [8], in [9] and in experiment [12] was inactive. Besides, the result in [13] was inactive.
On to `Nc1ccncc1`, for which the remaining activity in experiment [1] was 127% (inactive).
Regarding `NC(=O)OCCCc1ccccc1`, the fluorescence ratio is 1.07 (inactive) in experiment [2] and 1.03 (inactive) in [5]. The inhibition is 0.4% (inactive) in experiment [3] and -1.64% (inactive) in experiment [4]. Further, in experiment [14], the z-score was -0.636 (inactive). The log fold change Tl+ flux is 0.0583 (inactive) in the experiment on F380Y/beta4, -0.0246 (inactive) in [10] and -0.0265 (inactive) in the experiment with R275C/beta4.
Consider `O=P1(NCCCl)OCCCN1CCCl` (stereo unspecified), for which the call in experiment [11], in [6], in [7], in [9], in experiment [12] and in experiment [13] was inactive. The inhibition is -12.1% (inactive) and -23.4% (inactive) in experiment [15] (at 0.5 µM, stronger effect = higher value); -22% in experiment [15] (measured here: combination with BGB IC20, at 0.005 µM); -15% and -23.6% in experiment [15] (measured here: combination with BGB IC40, at 0.005 µM); -22.5% and -36.7% in experiment [15] (measured here: combination with BGB IC40, at 0.05 µM); -34.3% and -30.8% in experiment [15] (measured here: combination with cisplatin, at 0.5 µM, stronger effect = higher value); -44% and -49.9% in [15] (measured here: combination with cisplatin, at 5 µM, stronger effect = higher value). Moreover, the inhibition in experiment [16] (BGB combo, at 5 µM) was -18.3% and -55.5%; in experiment [16] (at 0.5 µM), 2.74% (inactive) and -43.1% (inactive); in experiment [16] (cisplatin combo, at 5 µM), -14.3% and -32.8%; in [16] (measured here: with BGB IC20 combination, at 0.5 µM), 36.5% and -51.2%; in experiment [16] (measured here: with cisplatin IC20 combination, at 0.5 µM), -4.58% and -35.3%; in [16] (single agent, at 5 µM), -24.7% and -29.3%. The inhibition was -4.87% and -19.5% in experiment [17] (BGB IC20 combo, at 0.005 µM); -32.7% and -24.5% in experiment [17] (BGB IC40 combo, at 0.005 µM); -25.4% and -42.1% in experiment [17] (BGB IC40 combo, at 0.05 µM); -22% (inactive) and -43% (inactive) in experiment [17] (at 0.5 µM); -25.4% and -47.2% in experiment [17] (cisplatin combo, at 0.05 µM); -28.2% and -28.3% in experiment [17] (cisplatin combo, at 0.5 µM). Also, the inhibition in [17] (cisplatin combo, at 5 µM) was -18% and -28.2%; in experiment [17] (measured here: 5 uM single agent, at 5 µM), -4.46% and 4.1%; in experiment [18] (at 0.5 µM) it was -11.8% (inactive) and -20.1% (inactive); in [18] (measured here: with BGB IC20, at 0.5 µM), -26.1% and -41.8%; in experiment [18] (measured here: with BGB IC20, at 5 µM) it was -16.8% and -29.8%; in experiment [18] (measured here: with cisplatin IC20, at 0.5 µM) it was 9.75% and -12.8%. In addition, the inhibition was 1.05% and -46.6% in experiment [18] (measured here: with cisplatin IC20, at 5 µM); -10.4% and -9.47% in experiment [18] (single agent, at 5 µM).
For the compound `CN[C@@H]1C[C@@H](c2ccc(Cl)c(Cl)c2)c2ccccc21`, the figures for the fluorescence ratio in experiment [2] and in experiment [5] were 0.98 (inactive) and 0.97 (inactive), respectively. Besides, the inhibition is -3.56% (inactive) in experiment [3] and -3.95% (inactive) in experiment [4]. Further, the z-score in experiment [14] was 0.266 (inactive). The remaining activity in [1] is 118% (inactive). In addition, the log fold change Tl+ flux in [10] was 0.0738 (inactive).
Turning to `CCC(COC(=O)c1cc(OC)c(OC)c(OC)c1)(c1ccccc1)N(C)C` (stereo unspecified), the fluorescence ratio in experiment [2] and in experiment [5] was 0.98 (inactive) throughout. The inhibition was -1.19% (inactive) in [3] and -0.87% (inactive) in [4]. Moreover, the z-score in [14] is -1.07 (inactive). Further, the log fold change Tl+ flux in the experiment on F380Y/beta4 is -0.301 (active); in [10], -0.141 (active); in the experiment with R275C/beta4, -0.198 (active).
Turning to `c1ccc2c(c1)Nc1ccccc1S2`, the fluorescence ratio was 0.96 (inactive) in [2] and 0.95 (inactive) in experiment [5]. Moreover, the inhibition in [3] is 1.53% (inactive); in [4], 5.12% (inactive). Further, the z-score in [14] is 0.0903 (inactive). Further, the results for the log fold change Tl+ flux (in the experiment with F380Y/beta4; in experiment [10]; in the experiment with R275C/beta4) were -0.0296 (inactive), -0.0274 (inactive) and -0.0162 (inactive), respectively.
For the compound `CC(C)c1cccc(C(C)C)c1O`, the fluorescence ratio in experiment [2] is 0.96 (inactive); in experiment [5] it was 0.87 (inactive). In addition, the figures for the inhibition in experiment [3] and in [4] were -1.36% (inactive) and 4.1% (inactive), respectively. Further, the compound was classed as inactive in experiment [11], in experiment [7], in experiment [8], in experiment [9], in [12] and in [13]. The log fold change Tl+ flux is -0.00471 (inactive) in the experiment with F380Y/beta4, -0.0487 (inactive) in experiment [10] and -0.0411 (inactive) in the experiment with R275C/beta4.
For `C#CCN(C)[C@H](C)Cc1ccccc1`, the fluorescence ratio in experiment [2] is 0.95 (inactive) and 0.99 (inactive); in [5], 0.9 (inactive) and 0.99 (inactive). Also, the inhibition in [3] was -5.15% (inactive) and -7.73% (inactive); in experiment [4] it was 2.21% (inactive) and -4.29% (inactive). Moreover, the z-score in [14] was -0.865 (inactive). Moreover, the compound was classed as inactive in experiment [11], in [6], in experiment [7], in [8], in [12] and in [13]. For the same compound, the log fold change Tl+ flux was 0.0201 (inactive) in the experiment with F380Y/beta4, 0.000386 (inactive) in experiment [10] and -0.0396 (inactive) in the experiment on R275C/beta4.

The values are drawn from PubChem BioAssay.
